Compound activity from PubChem BioAssay.
Rows were chosen to be rich in hits. Some 3.3% of all compounds tested hit in one or more screens of this group.
USP2a inh = blocks human ubiquitin-specific protease USP2a. O75604. USP2 core, Ub-CHOP2 coupled fluorogenic reporter, 485/531. Potency, µM (doses to about 38.3 µM), inactives show at the highest dose activity change, negative = inhibition, usual class: inhibitors. 330,000 compounds, 0.01% hits. AID 463254;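 further: potency means the concentration at half of the fitted maximal effect; plate controls were DMSO wells for no effect and full inhibition by NEM control for full effect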
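Deubiquitinase activity read as fluorescence (485/531 nm) after Ub-CHOP2 cleavage activates the enterokinase reporter on its substrate; USP2 core 10nM, Ub-CHOP2 and substrate 25nM each, 30min compound preincubation then 60min RT; data normalized to NEM, curves fitted.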
WRN inhibitor = inhibitors of human WRN helicase; Q14191; WRN helicase unwinding, fluorescent forked duplex, kinetic; Potency, µM (doses to about 114 µM), for the others: top-dose activity change, negative = inhibition, actives largely listed as inhibitors; 360,000 compounds, 0.46% hits; further: potency means the concentration at half of the fitted maximal effect; nearly all actives have a fitted effect of over 55% in size
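Screening of the MLSMR collection measured strand separation of a quenched forked DNA duplex (100 nM) by 20 nM WRN with 2 mM ATP, all final. Compounds were preincubated with enzyme 15 min at room temperature.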
USP1-UAF1 inh = blocks the human USP1/UAF1 deubiquitinase complex | recombinant USP1/UAF1, Ub-Rhodamine cleavage fluorescence | AID 743255 | Potency, µM (top dose mostly 57.1 µM), without a hit: at the top dose activity change, negative = inhibition, hits mostly inhibitors | 390,000 compounds, 0.23% hits | O94782; further: potency means the concentration at half of the fitted maximal effect; nearly all actives have a fitted effect of over 60% in size
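1 nM enzyme complex + cpd, 15 min RT; start with Ub-Rho 150nM final; kinetic fluorescence ex 480/em 540, 6 reads q60 s. Buffer 50mM HEPES pH 7.8, 0.5mM EDTA, 0.1 mg/ml BSA, 1mM TCEP, 0.01% Tween-20.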
PLK1 PBD block = inhibitors of human PLK1 polo-box domain binding; P53350; Plk1 PBD binding of FITC phosphopeptide, fluorescence polarization; Potency, µM, for the others: max response, negative = inhibition, most hits filed as inhibitors; 360,000 compounds, 2.8% hits; further: potency means the concentration at half of the fitted maximal effect; series mostly up to about 57 µM; nearly all actives have a fitted effect of over 65% in size
PI5P4K alpha inh = blocks human PI5P4K alpha kinase activity; AID 652105; 330,000 compounds, 1.2% hits; PI5P4Kalpha enzyme, ADP-Glo luminescence, 60 min; hits give low values; max response, %; P48426; active means max response of -50% or lower; inconclusive means between -30% and -50%; inactive means -30% or higher; further: value at the top dose of about 77 µM
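Human PI5P4Kalpha with substrate in 0.038 M HEPES pH 7.4, 0.28 mM EGTA, 0.1% CHAPS, 5% DMSO; reaction started with 5 microM ATP (final), 60 min at room temperature. ADP formed read by ADP-Glo luminescence.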
* = called active by the depositor; i = inactive; ? = inconclusive; · = not tested or not shown; [ ] = dose if it differs, or a comment. Unless noted, the call rests on the fitted dose curve; in most records, active means well fitted curve in the direction sought with a large enough effect; inconclusive means small, poorly fitted or top-dose-only effect, or another doubt; inactive means no such curve, though single readings can be large; an effect the other way counts as inactive or inconclusive. Unless noted, on the % scale 0 is the no-effect control and ±100 the full control effect.

SMILES | USP2a inh | WRN inhibitor | USP1-UAF1 inh | PLK1 PBD block | PI5P4K alpha inh
CN1CCN(NC(=O)c2ccc(Br)s2)CC1 | 10.6% | 7.4% | -11.1% | 29.9µM* | -0.9
COc1cc(C(=O)NCc2ccc3c(c2)CCN3C(=O)c2ccncc2)cc(OC)c1OC | · | · | -17.9% | · | ·
CCCC(C)c1nnc(NC(=O)C2CC(=O)N(CCc3ccc(F)cc3)C2)s1 (centres undefined) | 1.1% | -27.4% | -9.4% | 5.97µM* | -23.0
CN(Cc1ccccc1)C(=O)Nc1ccc2c(c1)N(C)C(=O)c1ccccc1S2 | · | · | 3.7% | · | ·
Nc1cc(S(=O)(=O)Nc2cc(Cl)ccc2Cl)ccc1N1CCOCC1 | 2.3% | -35.3% | -11.0% | 1.89µM* | ?
COc1ccc(OC)c(NC(=O)CCNS(=O)(=O)c2ccc3[nH]c(=O)oc3c2)c1 | -1.5% | 3.1%[11.6 µM] | -29.1% | -0.8% | -3.0
O=C1CCCc2nc(N3CCN(c4ccccc4)CC3)ncc21 | ? | -1.8% | 1.6% | 29.9µM* | -4.0
Cc1cc(C)cc(NC(=O)CSc2nc3c([nH]c4ccccc43)c(=O)n2-c2ccc(F)cc2)c1 | · | · | -20.8% | · | ·
O=C(NC1CCCCC1NC(=O)c1ccco1)c1ccco1 (centres undefined) | 0.8% | 8.5% | -12.3% | -2.8% | -1.7
O=C(CNC(=O)OCc1ccccc1)NCC(=O)Oc1ccc([N+](=O)[O-])cc1 | · | 3.0% | -11.8% | 11.9µM* | 6.1
CCc1c(C)sc(NC(=O)c2cc(C(C)C)on2)c1C#N | 0.3% | -8.9% | -7.1% | ? | -0.6
Cc1[nH]c2c(C)cccc2c1CC(=O)O | 0.4% | -10.3% | -14.8% | -16.6% | 7.6
Cc1cc(C)c(NC(=O)Cc2csc(C)n2)c(Cl)c1 | · | · | -7.1% | · | ·
CCN1C(=O)S/C(=C/c2c(OCc3ccc(C(=O)O)cc3)ccc3ccccc23)C1=O | -7.7% | -17.5% | -8.5% | 37.7µM* | 6.3
CCc1ccccc1NC(=O)CSC1=C(C#N)C(c2ccc(O)c(OC)c2)C2=C(CCCC2=O)N1 (centres undefined) | 5.0% | -25.3% | -22.7% | 10.6µM* | ?
COc1cc(/C=C2\SC(=O)N(c3cccc(Cl)c3)C2=O)cc([N+](=O)[O-])c1O | -6.1% | 50.1µM* | -19.9% | ? | -80.8*
COc1ccc(CN(C)C(=O)Cn2ccsc2=N)cc1OC | -2.9% | 12.1% | -13.1% | ? | 1.5
O=S(=O)(c1ccc(=S)[nH]c1)N1CCCC1 | 0.6% | -21.7% | ? | ? | ?
C/C(=N\Nc1ccc(Cl)c(C(=O)O)c1)c1ccc(Br)s1 | 4.4% | ? | -20.6% | 23.8µM* | -14.7
C/C(=N\NC(=O)c1cc(O)ccc1O)c1cccc(NC(=O)c2ccc(Cl)cc2)c1 | -1.5% | 39.8µM* | -11.9% | -28.5% | -82.0*
S=c1[nH]nc(-c2ccccc2Cl)n1/N=C/C=C/c1ccco1 | 1.5% | ? | -19.7% | ? | -60.4*
CC(C)(C)c1ccc(NC(=O)COC(=O)C2=COCCO2)cc1 | -2.0% | 0.5% | -23.4% | -3.4% | 4.1
CCOC(=O)N1CCN(Cc2nc3cc(NC(=O)c4ccc(F)cc4)ccc3n2C(C)C)CC1 | · | · | 3.7% | · | ·
COCCn1nnnc1C(c1cccs1)N1CCN2CCCC2C1 (centres undefined) | -2.0% | 4.8% | -20.2% | 18.9µM* | -5.0
COc1ccc(CCNC(=O)Cn2cc(S(=O)(=O)Cc3ccccc3Cl)c3ccccc32)cc1OC | · | · | -10.0% | · | ·
SMILES | USP2a inh | WRN inhibitor | USP1-UAF1 inh | PLK1 PBD block | PI5P4K alpha inh
O=C(/C=C/c1ccccc1)Nc1cccc(C(=O)O)c1 | -1.2% | -4.9% | -11.5% | -8.2% | -13.3
N/C(Cc1ccc([N+](=O)[O-])cc1)=N\OC(=O)COc1ccccc1Cl | -0.7% | -22.4% | -8.8% | -5.4% | -59.4*
O=C(CCN1CCCCCC1)Nc1cccc(Cl)c1 | 0.5% | -8.6% | 3.5% | 3.2% | ·
Nn1c(Cc2ccc(F)cc2)n[nH]c1=S | 0.3% | 3.1% | -7.0% | 18.9µM* | 5.7
O=c1c(O)c(-c2cc(O)c(O)c(O)c2)oc2cc(O)cc(O)c12 | 1.0% | 1.12µM* | -20.3% | 9.47µM* | -90.3*
O=C(Nc1cc(S(=O)(=O)N2CCOCC2)ccc1N1CCCCC1)c1ccc(Cl)cc1 | 2.0% | -6.4% | ? | 5.32µM* | -26.0
CC1CN(c2ccc(Cl)cc2)c2nc3c(c(=O)n(CC(=O)O)c(=O)n3C)n2C1 (centres undefined) | · | · | -18.2% | · | ·
CC(C)CN(C(=O)COC(=O)Cc1c[nH]c2ccccc12)C1CCS(=O)(=O)C1 (centres undefined) | 1.7% | 4.5% | -2.0% | 26.7µM* | 0.6
COc1ccc(NS(=O)(=O)c2ccc(N3CCOCC3)c(NC(=O)c3ccc(OC)cc3)c2)cc1 | 3.1% | -8.3% | -17.5% | -4.5% | 0.2
COc1ccc(CCNC(=O)CSc2nc(-c3ccc(F)cc3)cc(C(F)(F)F)n2)cc1OC | · | · | -20.9% | · | ·
CC(C)CCN(Cc1ccco1)S(=O)(=O)c1ccc(-c2ccc(=O)[nH]n2)s1 | 0.1% | -7.9% | -5.3% | -14.5% | 1.4
S=c1[nH]nc(COc2ccccc2)n1/N=C/c1ccc(Cl)c(Cl)c1 | -6.0% | 5.6% | -11.0% | 16.8µM* | -0.6
Cc1ccc(C)c(Cn2c3ccccc3c3cnn(CC(=O)NC(C)CCc4ccccc4)c(=O)c32)c1 (centres undefined) | · | · | 13.7% | · | ·
CCOC(=O)CSc1nc(C)c(CC)c(C)c1C(N)=O | 1.0% | -0.6%[57.1 µM] | -9.8% | -5.9% | 1.3
C#CCOCCOCCOCCNc1nc(N2CCN(C(=O)CCCCCCCCCCNC(=O)[C@H]([C@@H](C)CC)n3cc(CCCCCN)nn3)CC2)nc(N2CCN(C(=O)CCCCCCCCCCNC(=O)[C@@H]([C@H](C)O)n3cc(C)nn3)CC2)n1 | 10µM* | 56.2µM* | -21.8% | -22.3% | ?
COc1cccc(CNC(=O)c2ccc3c(c2)nc2n3CCCCC2)c1OC | · | · | -16.5% | · | ·
Cc1ccc(NC(=O)CCS(=O)(=O)c2cc(Br)cc3c2N(C(=O)C2CC2)CC3)cc1 | · | · | -5.0% | · | ·
CCOc1ccc(C(=O)NCCn2cc(SCC(=O)NCCc3ccc(OC)c(OC)c3)c3ccccc32)cc1 | · | · | -22.3% | · | ·
COc1ccccc1CNC(=O)c1cc2c(=O)n(Cc3cccs3)ccc2nc1C | · | · | 0.6% | · | ·
CC(=O)c1sc(=S)n(-c2ccccc2)c1C | -1.1% | -1.1% | -15.9% | -4.2% | 5.5
Cc1ccc(-c2noc(CNC(=O)COc3cc(C)c(Br)c(C)c3)n2)cc1 | · | · | 2.1% | · | ·
C=Cc1ccc(CN2CCCN(Cc3ccc(F)cc3)S2(=O)=O)cc1 | 2.2% | -4.0% | -22.1% | 2.2% | 0.7
O=C(Cn1sc2ccccc2c1=O)Nc1ccccc1 | · | 9.5% | -6.4% | 1.19µM* | -81.7*
COc1cc([N+](=O)[O-])ccc1-c1ccc(/C=C2\C(=O)ON=C2c2ccccc2)o1 | · | -35.3%[11.6 µM] | -3.1% | 2.67µM* | -23.3
CCOC(=O)C1CCN(C(C(=O)NC2CCCCC2)c2ccc(OC)cc2)CC1 (centres undefined) | 2.6% | 6.9% | -5.9% | 26.7µM* | -10.6
CNC(=O)C1CC(=O)N(c2ccc(OCC(=O)Nc3ccccc3)cc2)C1 (centres undefined) | · | -27.2% | -18.6% | -25.9% | -65.8*
CC(=O)c1c(C)[nH]c(C(=O)OCc2nnc(-c3ccc([N+](=O)[O-])cc3)o2)c1C | -1.9% | -6.3%[11.6 µM] | -9.7% | -8.4% | -58.6*
CCC(=O)N1CCCc2cc(S(=O)(=O)N3CCC(C(=O)Nc4ccccc4CC)CC3)ccc21 | · | · | 8.7% | · | ·
